Compound activity (PubChem BioAssay)
TDP43 rescue: qHTS of TDP-43 Inhibitors | TDP-43 expressing yeast growth rescue, BacTiter-Glo, 24 h | Potency, µM (series often up to 46.1 µM), usual class: activators | 410,000 compounds, 1.8% hits; note: nearly all actives have a fitted effect of over 50% in size
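Yeast cells expressing TDP-43 under galactose induction are exposed to compounds for 24 hr at 30 deg C. BacTiter-Glo luminescence measures growth, so protective compounds score as activators.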
Mito fusion act: qHTS Assay for Small Molecule Inhibitors of Mitochondrial Division or Activators of Mitochondrial Fusion. Potency, µM (doses to about 46.1 µM), most hits filed as activators. AID 485298, 2010. 320,000 compounds, 0.23% hits. S. cerevisiae fusion-defective mutant growth rescue, CellTiterGlo 48 h; note: nearly all actives have a fitted effect of over 45% in size
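S. cerevisiae fusion-defective temperature-sensitive mutants (e.g. fzo1-1, mgm1-5) grown 48 h at 37C in YPEG (ethanol/glycerol non-fermentable) medium with 23 nl compound per well; growth rescue read as CellTiterGlo luminescence.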
aSyn rescue: qHTS of alpha-syn Inhibitors. Yeast expressing alpha-synuclein, growth rescue, BacTiter-Glo, 24 h. Potency, µM (series often up to 46.1 µM), actives largely listed as activators. 370,000 compounds, 0.14% hits; note: nearly all actives have a fitted effect of over 65% in size
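Rescue of yeast growth: cells expressing toxic alpha-synuclein, induced in galactose at OD600 0.02, incubated with compound 24 h at 30 C. ATP luminescence quantified growth; inhibitors of toxicity appear as activators.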
FUS yeast rescue: qHTS for Suppressors of FUS Proteinopathy: Primary screen using FUS-linked yeast assay | S. cerevisiae FUS-expressing, growth rescue, OD600, 24 h | Potency, µM (titrated, usually from 76.6 µM), hits mostly activators | 390,000 compounds, 0.24% hits | AID 1347120, 2019; note: nearly all actives have a fitted effect of over 55% in size
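Toxicity suppression screen in FUS-yeast. Cells induced with 2% galactose, starting OD 0.005, treated 24hr at 30C with compounds at multiple final concentrations; growth by OD600.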
Abeta yeast res: qHTS for compounds that reverse cellular toxicity of Amyloid beta (A-beta) peptide in yeast: Primary Screen | yeast expressing A-beta42, growth rescue, OD600, 48 h; response scale: 0% DMSO, 100% iron-clioquinol control | Potency, µM (series often up to 46.1 µM), usual class: activators | 410,000 compounds, 0.063% hits | AID 1347071, 2019; note: nearly all actives have a fitted effect of over 55% in size
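Yeast A-beta toxicity model in growth medium with pinned compounds, 48 h at 30 C; growth read as absorbance at 600 nm. Normalized to FeCl3/clioquinol equimolar mix (positive) and DMSO (negative).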
A number is an active result; - = inactive; ? = inconclusive; . = no result given; [ ] = another dose, or the depositor's remark. Most compounds without a hit are left out; they make up all but 2.2% or so of the library. Calls come from the whole dose curve; as a rule, active = well fitted curve in the direction sought with a large enough effect; inconclusive = small, poorly fitted or top-dose-only effect, or another doubt; inactive = no such curve, though single readings can be large; an effect the other way counts as inactive or inconclusive.

SMILES	TDP43 rescue	Mito fusion act	aSyn rescue	FUS yeast rescue	Abeta yeast res
O=[N+]([O-])c1cc(Cl)ccc1NCCNS(=O)(=O)c1ccccc1	-	-	-	-	-
Cc1cccc(C)c1-n1c(C)cc(/C=N/NC(N)=S)c1C	11µM	-	-	?	?
Cc1noc(C)c1COc1ccccc1C(=O)N(C)Cc1ccc(F)cc1	-	-	-	-	-
O=C(NCc1cccc(Cl)c1)c1ccc(NC(=O)N2CC3CCCN3c3ccccc32)cc1 (configuration not stated)	-[9.22 µM]	.	.	?	-
COc1ccc(NC(=O)CSc2nc3c(c(=O)n(C)c(=O)n3C)n2C)c(OC)c1	-	-	-	-	-
CCc1cccc(C)c1NC(=O)Nc1csc2c1CCCC2	-	.	.	-	-
CCOc1ccccc1N1CCN(C(=O)/C=C/c2cccc([N+](=O)[O-])c2)CC1	14µM	-	-	-	-
O=C(Cc1ccc(S(=O)(=O)N2CCOCC2)s1)N1CCN(S(=O)(=O)c2cccc([N+](=O)[O-])c2)CC1	-	-	-	?	-
Cc1ccccc1-c1cc(C(=O)NCc2ccc(OC(F)(F)F)cc2)n(CC2CC(c3cccnc3)=NO2)n1 (configuration not stated)	?	.	-	22µM	-
CC(C)CC(=O)Nc1nnc(CCc2ccccc2)s1	-	-	-	-	-
O=C1C=C(c2cc(Cl)cc(Cl)c2)C[C@@H](c2ccc(F)cc2)C1	?	?	-	-	-
COc1cccc2c(Cl)c(CC=C(Cl)Cl)c(C)nc12	11µM	-	-	-	-
CC(=O)c1cc2c(cc1NC(=O)CSc1nc3ccc(C)cc3[nH]1)OCO2	12.6µM	-	-	-	-
Cc1cc(C)n(CC(O)Cn2c3ccccc3c3ccccc32)n1 (configuration not stated)	?	16µM	-	-	-
COc1ccccc1CNC(=O)CSCc1cnn(-c2ccccc2)c1-n1cccc1	18µM	-	-	-	-
O=C(Oc1ccc(C(=S)N2CCOCC2)cc1)c1ccc([N+](=O)[O-])cc1[N+](=O)[O-]	-	-	-	-	-
Cc1ccc2cc(C3C(C#N)=C(N)Oc4c3ccc3cccnc43)c(=O)[nH]c2c1 (configuration not stated)	-	-	-	28.2µM	-
Nc1cc2nsnc2cc1Br	13µM	-	-	.	-
O=C(NCc1cccc(Br)c1)c1cccn1-c1nnc(N2CCCCC2)s1	?	.	.	?	-
O=C(OCc1csc(Nc2ccccc2)n1)c1ccc(Cl)cc1	10µM	?	-	-	?
CCC(Sc1nc2ccccc2s1)C(=O)Nc1nnc(C)s1 (configuration not stated)	-	-	-	?	-
Cc1ccc(C(=O)Nc2nccc(-c3cccs3)n2)cc1	13µM	-	-	-	-
CCc1c(C)nc2nncn2c1Nc1ccc(C(C)C)cc1	13µM	.	.	-	-
CCOc1ccc(N(CC)S(=O)(=O)N2CCCC(C(=O)Nc3cc(Cl)ccc3OC)C2)cc1 (configuration not stated)	-	.	.	-	-
CCCCCCCNC(=O)C1(CC2CC(c3cccc(Br)c3)=NO2)CCN(C(=O)C2(C)CC2)CC1 (configuration not stated)	-	-	-	?	-
SMILES	TDP43 rescue	Mito fusion act	aSyn rescue	FUS yeast rescue	Abeta yeast res
Cc1cccc(NC(=S)N2CCCCC2)c1	-	-	-	.	?
Oc1cccc(C=NN=C2c3ccccc3-c3ccccc32)c1	28.2µM	.	-	.	-
CC1(C(=O)Nc2cccc3cccnc23)CCN1C(=O)CC1CC1 (configuration not stated)	-	.	-	-	-
COc1ccc(-c2nnc(SC(C)C(=O)Nc3cccc(Cl)c3)o2)cc1 (configuration not stated)	12.6µM	-	-	-	-
Cc1cccc(COC[C@H](Cc2ccccc2)N2CCN(C(=O)c3cccc(Cl)c3)CCC2=O)c1	18µM	.	?	?	-
COc1ccc(C(=O)N2CCC(n3nnc4cc(F)ccc43)CC2)cc1OC	-	-	-	-	-
Cc1ccccc1S(=O)(=O)Nc1nc2ccccc2nc1N1CCOCC1	18µM	-	-	-	-
CCCCN(CC)Cc1ccc(CNS(=O)(=O)c2cc3c(cc2Cl)NC(=O)CO3)o1	-	.	.	-	-
CC(C(=O)Nc1ccccc1Br)c1ccc([N+](=O)[O-])cc1 (configuration not stated)	-	-	-	-	-
CC1CCCCN1C(=O)Cn1ncc2c3ccccc3n(Cc3ccccc3F)c2c1=O (configuration not stated)	-[9.22 µM]	.	.	-	-
COc1cccc(-c2noc(CCC(=O)NC3CCCC3)n2)c1	-	-	-	-	-
CC(C)CCn1c(=O)c2sccc2n2c(CCCC(=O)NC3CCC(C)CC3)nnc12 (configuration not stated)	-	.	.	-	-
COc1ccc(CN2C(=O)c3ccccc3C2=O)cc1C(=O)Nc1ccccc1N1CCOCC1	17.8µM	-	?	-	-
CC(C)OC(=O)c1cc(Cl)c(=O)n(Cc2ccc(Cl)cc2Cl)c1	25µM	-	-	-	-
CCOc1ccccc1CNC(=O)CCC(=O)N1CCSc2ccccc21	-	.	.	-	-
CC1=C(C(=O)OC2CCCCCC2)C(c2c(F)cccc2Cl)CC(=O)N1 (configuration not stated)	11.2µM	.	.	-	-
CCOCCCn1c(=N)c(C(=O)NCc2cccnc2)cc2c(=O)n3cc(C)ccc3nc21	-	.	.	-	-
COc1ccc(NC(=O)C(=O)Nc2ccc3nc4n(c(=O)c3c2)CCCCC4)c(OC)c1	-	.	.	-	-
O=C(Nc1cccnc1Cl)c1cnn2c1NC(=C1CC1)C=C2C(F)F	.	.	-	.	.
CCCCCN(C(=O)CCC(=O)OC(C)C(=O)c1ccc(Cl)cc1)c1c(N)n(CCCC)c(=O)[nH]c1=O (configuration not stated)	-	-	-	32µM	-
CCc1ccc(S(=O)(=O)NCCc2csc(-c3cccnc3)n2)s1	13µM	-	-	-	?
COc1ccc(/C=N/n2c(SC)nnc2-c2ccccc2)cc1C	16µM	-	-	-	-
C[C@H](CO)N1C[C@H](C)[C@@H](CN(C)S(=O)(=O)c2ccc(Cl)cc2)Oc2ccc(NS(=O)(=O)c3ccccc3)cc2CC1=O	-	.	-	10µM	-
COc1ccccc1CN=c1c([N+](=O)[O-])nn(-c2ccc3c(c2)OCCO3)n1O	17.8µM	?	-	-	-
CN(N=O)c1ccc(/C=C/c2ccnc3ccccc23)cc1	.	.	-	.	.
Cc1cc(C=O)c(C)n1-c1ccc(Cl)c(C(=O)O)c1	-	-	-	-	-
